# Values without a mark were called inactive. Results filed as inconclusive are left out. Where a call stands in place of a potency, no number is given. The source made the active and inactive calls. Unless noted, the call rests on the fitted dose curve; in most records, active means well fitted curve in the direction sought with a large enough effect in the repeat runs; inconclusive means weak or mixed curves; inactive means no such curve, though single readings can be large; an effect the other way counts as inactive or inconclusive.
# Key:
# [1] = qHTS assay to test for compound auto fluorescence at 535 nm (green) in HEK293 cells (AID 720680)
# [2] = qHTS assay to test for compound auto fluorescence at 460 nm (blue) in HEK293 cell free culture (AID 720681)
# In short: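 Compounds were added to cell-free DMEM with 10% FBS and fluorescence read directly. The blue channel used 405 nm excitation and 460 nm emission, with triamterene as the reference fluorophore.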
# [3] = qHTS assay to test for compound auto fluorescence at 535 nm (green) in HEK293 cell free culture (AID 720682)
# In short: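 Green-label autofluorescence (485 nm excitation, 535 nm emission) measured on compound added to cell-free culture medium (DMEM, 10% FBS). Output is expressed relative to fluorescein.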
# [4] = qHTS assay to test for compound auto fluorescence at 590 nm (red) in HEK293 cell free culture (AID 720683)
# In short: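 Cell-free wells of DMEM with 10% FBS received compound, and intrinsic fluorescence was read at excitation/emission 540/590 nm. Values expressed as equivalence to Rose Bengal sodium.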
# [5] = qHTS assay to test for compound auto fluorescence at 590 nm (red) in HepG2 cell free culture (AID 720684)
# In short: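 Rose Bengal sodium served as the reference for red signal. Test compounds were dispensed into serum-containing MEM (10% FBS) without cells, and plates were read at 540/590 nm.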
# [6] = qHTS assay to test for compound auto fluorescence at 460 nm (blue) in HepG2 cell free culture (AID 720685)
# In short: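 Cell-free plates of MEM plus 10% FBS received 23 nL compound or DMSO vehicle; blue-channel (405/460 nm) intensity scored against triamterene as reference fluorophore.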
# [7] = qHTS assay to test for compound auto fluorescence at 535 nm (green) in HepG2 cell free culture (AID 720686)
# [8] = qHTS assay to test for compound auto fluorescence at 460 nm (blue) in HepG2 cells (AID 720687)
# In short: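 HepG2 cells in MEM with 10% FBS, attached overnight at 37 C, were exposed to compound or DMSO for 1 hr at 37 C, 5% CO2. Blue fluorescence was read at 405/460 nm, with triamterene as reference fluorophore.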
# [9] = biological target: Glucocorticoid receptor (Homo sapiens) (UniProt P04150); assay: qHTS assay to identify small molecule agonists of the glucocorticoid receptor (GR) signaling pathway (AID 720691; active means well fitted activation curve with a large enough effect in the signal ratio in the repeat runs, not every such curve was filed as active; the % refers to the signal ratio)
# In short: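 Cells: GR-bla HeLa, endogenous GR with stably integrated GRE-beta-lactamase reporter. Treatment 18 h, 37 C, compounds delivered in DMSO. Detection via LiveBLAzer B/G FRET substrate, 2 h RT, fluorescence intensity.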
# [10] = qHTS assay to identify small molecule antagonists of the glucocorticoid receptor (GR) signaling pathway - cell viability counter screen (AID 720693); further: nearly all actives have a fitted effect of over 55% in size
# [11] = qHTS assay for identifying genotoxic compounds that show differential cytotoxicity against isogenic chicken DT40 cell lines with known DNA damage response pathways - wild type cell line (AID 743012); further: nearly all actives have a fitted effect of over 60% in size; further: potency means the concentration at half of the fitted maximal effect
# In short: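 Luminescent ATP viability signal (CellTiter-Glo, 30 min RT) recorded after wild type DT40 cells were incubated with compounds for 40 h at 37 C/5% CO2.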
# [12] = qHTS assay for identifying genotoxic compounds that show differential cytotoxicity against isogenic chicken DT40 cell lines with known DNA damage response pathways - Rev3 mutant cell line (AID 743014); further: nearly all actives have a fitted effect of over 55% in size; further: potency means the concentration at half of the fitted maximal effect
# [13] = qHTS assay for identifying genotoxic compounds that show differential cytotoxicity against isogenic chicken DT40 cell lines with known DNA damage response pathways - Rad54/Ku70 mutant cell line (AID 743015); further: nearly all actives have a fitted effect of over 60% in size; further: potency means the concentration at half of the fitted maximal effect
# [14] = qHTS assay to identify small molecule antagonists of the androgen receptor (AR) signaling pathway - cell viability counter screen (AID 743033; further: nearly all actives have a fitted effect of over 45% in size)
# [15] = biological target: Androgen receptor (Homo sapiens) (UniProt P10275); assay: qHTS assay to identify small molecule antagonists of the androgen receptor (AR) signaling pathway (AID 743035; active means well fitted inhibition curve with a large enough effect in the signal ratio in the repeat runs, not every such curve was filed as active; the % refers to the signal ratio)
# In short: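 Quantitative HTS of the Tox21 10K library used HEK293 AR-UAS-bla cells stimulated with R1881 alongside compound for 16 h at 37C, followed by beta-lactamase FRET detection (LiveBLAzer B/G, 2 h, RT).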
# [16] = biological target: Androgen receptor (Homo sapiens) (UniProt P10275); assay: qHTS assay to identify small molecule agonists of the androgen receptor (AR) signaling pathway (AID 743036; active means well fitted activation curve with a large enough effect in the signal ratio in the repeat runs, with a control signal flat, not every such curve was filed as active; the % refers to the signal ratio)
# In short: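 AR-UAS-bla HEK293 cells, plated 4 h before dosing, were treated with compound for 16 h at 37C. beta-Lactamase reporter read after 2 h with LiveBLAzer B/G FRET substrate at room temperature.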
# [17] = biological target: Androgen receptor (Homo sapiens) (UniProt P10275); assay: qHTS assay to identify small molecule agonists of the androgen receptor (AR) signaling pathway using the MDA cell line (AID 743040; further: nearly all actives have a fitted effect of over 20% in size)
# In short: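 Luciferase read-out, ONE-Glo, 30 min RT. Cells: MDA-kb2 AR-luc, MMTV promoter with AR and GR response elements. Compound exposure 16 h, 37C, 0% CO2, after 5 h pre-incubation. qHTS agonist mode.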
# [18] = qHTS assay to identify small molecule antagonists of the androgen receptor (AR) signaling pathway using the MDA cell line - cell viability counter screen (AID 743041; further: nearly all actives have a fitted effect of over 45% in size)
# In short: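 Cytotoxicity counter screen: MDA-kb2 AR-luc cells, compound + R1881, 16 h, 37C, 0% CO2; CellTiter-Fluor added at 15.5 h, fluorescence read after 30 min.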
# [19] = biological target: Androgen receptor (Homo sapiens) (UniProt P10275); assay: qHTS assay to identify small molecule antagonists of the androgen receptor (AR) signaling pathway using the MDA cell line (AID 743042; further: nearly all actives have a fitted effect of over 55% in size)
# In short: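 MDA-kb2 breast carcinoma cells carrying MMTV-luciferase (AR/GR responsive) were co-treated with compounds and the agonist R1881 for 16 h at 37C. Inhibition read as ONE-Glo luminescence; CellTiter-Fluor fluorescence measured in parallel for cytotoxicity.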
# [20] = biological target: Glucocorticoid receptor (Homo sapiens) (UniProt P04150); assay: qHTS assay to identify small molecule antagonists of the glucocorticoid receptor (GR) signaling pathway (AID 720692; active means well fitted inhibition curve with a large enough effect in the signal ratio in the repeat runs, not every such curve was filed as active; the % refers to the signal ratio)
# In short: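 Quantitative HTS in antagonist format: HeLa cells expressing endogenous GR and a stably integrated GRE-bla reporter, stimulated with 5 nM dexamethasone (final) alongside test compounds for 18 h.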
# Glucocorticoid receptor (Homo sapiens), sequence (P04150 whole entry, looked up): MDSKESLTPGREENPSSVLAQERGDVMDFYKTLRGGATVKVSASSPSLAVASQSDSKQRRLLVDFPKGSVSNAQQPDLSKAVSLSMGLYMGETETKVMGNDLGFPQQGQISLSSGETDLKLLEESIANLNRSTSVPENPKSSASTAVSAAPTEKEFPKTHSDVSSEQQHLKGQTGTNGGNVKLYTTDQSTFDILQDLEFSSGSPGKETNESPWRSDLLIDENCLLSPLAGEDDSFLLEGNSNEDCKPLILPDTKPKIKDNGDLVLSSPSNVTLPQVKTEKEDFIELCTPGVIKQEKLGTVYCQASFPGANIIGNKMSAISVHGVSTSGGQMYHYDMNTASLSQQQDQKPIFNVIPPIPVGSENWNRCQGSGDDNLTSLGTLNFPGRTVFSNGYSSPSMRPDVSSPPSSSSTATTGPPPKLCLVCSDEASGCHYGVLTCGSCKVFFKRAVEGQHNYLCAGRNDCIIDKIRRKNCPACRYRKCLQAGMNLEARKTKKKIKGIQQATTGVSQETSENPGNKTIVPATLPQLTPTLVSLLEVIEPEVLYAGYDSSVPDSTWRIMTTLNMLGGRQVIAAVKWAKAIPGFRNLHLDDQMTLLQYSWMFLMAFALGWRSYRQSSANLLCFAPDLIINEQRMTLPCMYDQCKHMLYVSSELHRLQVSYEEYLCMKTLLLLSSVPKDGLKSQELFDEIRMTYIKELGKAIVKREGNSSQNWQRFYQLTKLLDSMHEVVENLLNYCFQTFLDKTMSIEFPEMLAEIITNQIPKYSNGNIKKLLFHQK
# Androgen receptor (Homo sapiens), sequence (P10275 whole entry, looked up): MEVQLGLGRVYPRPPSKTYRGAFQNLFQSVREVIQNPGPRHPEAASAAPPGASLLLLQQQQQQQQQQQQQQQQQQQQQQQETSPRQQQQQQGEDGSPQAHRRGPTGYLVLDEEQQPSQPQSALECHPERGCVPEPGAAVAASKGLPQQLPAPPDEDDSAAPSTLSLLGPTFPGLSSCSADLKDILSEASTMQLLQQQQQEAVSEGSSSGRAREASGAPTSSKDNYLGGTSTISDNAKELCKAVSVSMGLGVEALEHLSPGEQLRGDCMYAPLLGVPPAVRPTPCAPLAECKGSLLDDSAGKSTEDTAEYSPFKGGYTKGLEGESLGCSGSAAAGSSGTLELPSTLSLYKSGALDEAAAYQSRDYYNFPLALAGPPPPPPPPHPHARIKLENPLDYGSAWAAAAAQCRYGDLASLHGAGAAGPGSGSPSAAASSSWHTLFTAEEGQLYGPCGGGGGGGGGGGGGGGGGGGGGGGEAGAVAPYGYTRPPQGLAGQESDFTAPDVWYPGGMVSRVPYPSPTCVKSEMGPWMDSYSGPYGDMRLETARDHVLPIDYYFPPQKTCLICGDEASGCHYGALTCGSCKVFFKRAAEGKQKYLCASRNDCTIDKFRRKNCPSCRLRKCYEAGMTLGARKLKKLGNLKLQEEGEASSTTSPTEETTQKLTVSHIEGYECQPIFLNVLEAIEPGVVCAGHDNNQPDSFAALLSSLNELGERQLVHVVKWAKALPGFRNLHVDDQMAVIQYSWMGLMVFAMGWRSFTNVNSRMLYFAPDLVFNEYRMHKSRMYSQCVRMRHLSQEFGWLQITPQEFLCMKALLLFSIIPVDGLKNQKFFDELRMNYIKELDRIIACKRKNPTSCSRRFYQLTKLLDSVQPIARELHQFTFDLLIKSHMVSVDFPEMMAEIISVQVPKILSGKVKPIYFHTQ
Compound,outcome [1],outcome [2],outcome [3],outcome [4],outcome [5],outcome [6],outcome [7],outcome [8],Potency [9],outcome [10],Potency [11],Potency [12],Potency [13],outcome [14],outcome [15],outcome [16],Potency [17],Potency [18],outcome [19],outcome [20]
CCCCC1CCC(O)CC1 (stereo not given),inactive,inactive,inactive,inactive,inactive,inactive,inactive,inactive,inactive,inactive,inactive,inactive,inactive,inactive,inactive,inactive,inactive,inactive,inactive,
CC(=O)CCc1ccc(OC(C)=O)cc1,inactive,inactive,inactive,inactive,inactive,inactive,inactive,inactive,inactive,inactive,inactive,,inactive,inactive,,,,inactive,,inactive
CC(C)CCOC(=O)c1ccccc1,inactive,inactive,inactive,inactive,inactive,inactive,inactive,inactive,,inactive,inactive,inactive,inactive,inactive,,,,inactive,,
Cc1ccc2c(c1)C(=O)c1ccccc1C2=O,inactive,inactive,inactive,inactive,inactive,inactive,inactive,inactive,inactive,inactive,48.4 µM (active),54.3 µM (active),60.9 µM (active),inactive,,,,inactive,,
COc1ccc2c(c1)c1c3n2CCN(C)C3=NCC1,inactive,inactive,inactive,inactive,inactive,inactive,inactive,inactive,inactive,inactive,,,23.7 µM (active),inactive,inactive,,inactive,inactive,,
CC(=O)Nc1ccc(OC(=O)c2ccccc2OC(C)=O)cc1,inactive,inactive,inactive,inactive,inactive,inactive,inactive,inactive,inactive,inactive,inactive,,inactive,inactive,,,,inactive,,
OCC1(CO)COCOC1,inactive,inactive,inactive,inactive,inactive,inactive,inactive,inactive,inactive,inactive,,inactive,inactive,inactive,,,,inactive,,
CC(C)NCC(O)c1ccc2ccccc2c1 (stereo not given),inactive,inactive,inactive,inactive,inactive,inactive,inactive,inactive,inactive,inactive,15 µM (active),,,inactive,,,,inactive,,inactive
CC1=NN(c2ccc(S(=O)(=O)O)cc2)C(=O)C1,inactive,inactive,inactive,inactive,inactive,inactive,inactive,inactive,inactive,inactive,inactive,,inactive,inactive,,,,inactive,,inactive

# — PubChem BioAssay (Tox21)
